# Source: PubChem BioAssay (National Center for Advancing Translational Sciences (NCATS))
# Rows were chosen to be rich in hits. Some 5.8% of all compounds tested hit in one or more screens of this group.
# KB-V1 MDR tox = qHTS assay for MDR1-selective chemotherapeutics: Primary screen using the drug-selected MDR subline cells KB-V1 | 3.4% of 400,000 active | AID 1347076, 2019 | KB-V1 MDR cells viability, CellTiter-Glo, 72 h | Potency, µM (titrated, usually from 46.1 µM), most hits filed as cytotoxic; further: nearly all actives have a fitted effect of over 60% in size
#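 Luminescent ATP read-out (CellTiter-Glo, 10 min) measures survival of drug-selected KB-V1 MDR cells after 72 h, 37 degrees C compound exposure. Medium: phenol-red-free DMEM, 10% FBS. Values from fitted concentration-response curves.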
# PINK1 modulator = A Quantitative High throughput Screen to Identify Chemical Modulators of PINK1 Expression. PINK1 immunofluorescence, high-content cytometry, 24 h. Potency, µM (top dose mostly 76.6 µM), most hits filed as activators. 0.2% of 410,000 active. AID 624263, 2012; active means well fitted activation curve with a large enough effect; inconclusive means small, poorly fitted or top-dose-only effect; cell line not stated here; further: nearly all actives have a fitted effect of over 65% in size
#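 Cells are seeded, rested 12 hours, then given compound at five concentrations or DMSO for 24 hours. After fixation, blocking and antibody staining, PINK1 amount and mitochondrial localization are scored; CCCP serves as control.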
# KB-3-1 tox = qHTS assay for MDR1-selective chemotherapeutics: Primary screen using the parental adenocarcinoma cell KB-3-1; Potency, µM (highest dose often 46.1 µM), usual class: cytotoxic; 1.4% of 400,000 active; KB-3-1 viability, CellTiter-Glo ATP luminescence, 72 h; further: nearly all actives have a fitted effect of over 60% in size
#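 Cells are dispensed, compounds pinned in, plates held at 37 °C for 72 h, then CellTiter-Glo is added and luminescence read after 10 minutes. Cell line: parental KB-3-1 in phenol-red-free DMEM, 10% FBS.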
# MCF10A rereplic = A quantitative high throughput screen for small molecules that induce DNA re-replication in MCF 10a normal breast cells | MCF 10A DNA re-replication, Hoechst nuclear intensity, 48 h | Potency, µM (doses to about 46.1 µM), usual class: activators | 2.9% of 350,000 active | AID 624296, 2012; further: nearly all actives have a fitted effect of over 50% in size
# SW480 rerep = A quantitative high throughput screen for small molecules that induce DNA re-replication in SW480 colon adenocarcinoma cells; Potency, µM (series often up to 46.1 µM), usual class: activators; SW480 DNA re-replication, Hoechst DNA content imaging, 48 h; 1.8% of 340,000 active; further: nearly all actives have a fitted effect of over 55% in size
#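 DNA re-replication was detected as more nuclei of elevated Hoechst intensity after 48 hr exposure to compound (23 nL pinned per well of 250 cells).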
# ALOX12 inh = Primary qHTS assay for inhibitors of human arachidonate 12S-lipoxygenase (ALOX12): Round 2; Polyunsaturated fatty acid lipoxygenase ALOX12 (Homo sapiens), P18054; purified 12hLO, xylenol orange hydroperoxide absorbance; Potency, µM (series often up to 108 µM), actives largely listed as inhibitors; 1.1% of 580,000 active
# Target sequence (P18054 whole entry, looked up): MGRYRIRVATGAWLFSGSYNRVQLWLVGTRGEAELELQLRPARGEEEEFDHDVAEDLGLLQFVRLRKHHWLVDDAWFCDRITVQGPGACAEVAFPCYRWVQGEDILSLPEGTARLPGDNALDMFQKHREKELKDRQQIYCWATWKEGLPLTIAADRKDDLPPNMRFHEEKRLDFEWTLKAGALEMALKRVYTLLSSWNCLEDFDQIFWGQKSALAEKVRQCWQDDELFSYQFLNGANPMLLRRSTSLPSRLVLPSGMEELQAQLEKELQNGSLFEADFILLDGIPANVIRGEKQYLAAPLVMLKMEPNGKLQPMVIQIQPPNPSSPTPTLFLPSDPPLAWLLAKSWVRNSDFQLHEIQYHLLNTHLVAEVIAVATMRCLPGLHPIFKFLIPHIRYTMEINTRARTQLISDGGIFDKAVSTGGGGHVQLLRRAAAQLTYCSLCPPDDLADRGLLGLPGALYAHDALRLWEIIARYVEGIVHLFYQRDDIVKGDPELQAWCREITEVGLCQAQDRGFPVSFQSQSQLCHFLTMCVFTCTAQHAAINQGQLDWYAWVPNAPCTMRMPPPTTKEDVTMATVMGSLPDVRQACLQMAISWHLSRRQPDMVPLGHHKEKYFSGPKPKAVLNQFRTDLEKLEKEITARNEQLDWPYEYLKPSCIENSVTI
#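 Purified human 12hLO (150 nM final) in 25 mM Hepes, 0.01% Triton X-100, pH 7.0 was preincubated 15 min at room temperature with compound. Then 40 uM arachidonic acid was added, 30 min. Hydroperoxide was read by Fe-XO absorbance ratio 573/405 nm.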
# A number is an active result; - = inactive; ? = inconclusive; . = no result shown; [ ] = another dose, or the depositor's remark. Unless noted, the call rests on the fitted dose curve; in most records, active means well fitted curve in the direction sought with a large enough effect; inconclusive means small, poorly fitted or top-dose-only effect, or another doubt; inactive means no such curve, though single readings can be large; an effect the other way counts as inactive or inconclusive.
SMILES,KB-V1 MDR tox,PINK1 modulator,KB-3-1 tox,MCF10A rereplic,SW480 rerep,ALOX12 inh
O=C(Cc1n[nH]c(=O)c2ccccc12)OCC(=O)c1ccc(F)cc1,-,-,-,-,-,-
COCCn1c(-n2nc(C)c(C)c2C)nc2c1c(=O)n(CC(=O)C(C)(C)C)c(=O)n2C,.,.,.,.,.,-
Cc1cc(CSc2ncccc2C(=O)Nc2ccnn2Cc2ccccc2)no1,.,.,.,.,.,-
CCN1C(=O)N[C@H](c2ccc(Br)cc2)C(C(C)=O)=C1C,-,-,-,-,-[9.22 µM],-
COc1cc(NS(=O)(=O)c2ccc(C)cc2)c2ncccc2c1,?,-,9.2µM,-,3.7µM,.
COCCCNCCOCCOc1ccc(Cl)cc1C(C)(C)C,18µM,-,-,18µM,?,?
COCCCN=C1NN=C(c2cc(C)n(-c3ccccc3F)c2C)CS1,-,-,7.31µM,?,?,-
Cc1nn(-c2ccccc2)nc1CNC(=O)c1ncoc1-c1ccccc1,-,-,-,23.1µM,-,-
COc1ccc(-c2nc(S(=O)(=O)c3ccc4c(c3)OCCO4)c(N3CCN(C)CC3)o2)cc1,.,.,.,.,.,35µM
COc1ccc(-c2[nH]ncc2CN2CCCN(S(=O)(=O)c3ccccc3)CCC(=O)NCC2)cc1,.,.,.,.,.,-
Cc1nc2c(sc3nc(N4CCOCC4)c4c(c32)CC(C)(C)OC4)c(-c2ccc(Cl)cc2)c1C(=O)O,-,-,?,0.46µM,5.2µM,-
Cc1ccccc1N(CC(=O)NCCSC1CCCCC1)S(=O)(=O)c1ccccc1,10µM,-,?,-,-,?
COc1ccc(/C=C2\SC(=O)N(CC(=O)NC3C=CS(=O)(=O)C3)C2=O)cc1 (stereo unspecified),-,-,-,-,-,-
O=C(c1ccccc1Cl)N1C[C@@H](CO)[C@H](c2ccncc2)C1,.,.,.,.,.,-
O=C(Nc1nc2ccc(F)cc2s1)c1ccccn1,-,-,?,18.4µM,5.17µM,-
Cc1ccc(C(=O)N2CCN(c3ncccn3)CC2)cc1,-,-,-,-,-,-
CC(C)c1ccc(/C=C/C(=O)N2CCN(C/C=C/c3ccccc3)CC2)cc1,.,.,.,.,.,-
O=C(CCc1nc2sc3c(c2c(=O)[nH]1)CCC3)NCc1ccccc1OC(F)(F)F,.,.,.,.,.,-
C[n+]1c(/C=C/c2ccc(F)cc2)ccc2ccccc21,-,-,?,.,.,.
COC(=O)c1c(NC(=O)C(C)(C)C)sc2c1C(C(=O)OC)CC2 (stereo unspecified),20.6µM,-,?,-,-[9.22 µM],-
Cc1ccc(S(=O)(=O)Nc2ccc(N(C)S(=O)(=O)c3ccc(C)cc3)cc2)cc1,-,-,-,-,-,-
O=C(Nc1cc(S(=O)(=O)N2CCOCC2)ccc1N1CCCC1)c1ccc(F)cc1,-,-,-,-,-,40µM
CC(=O)Nc1ccc(N/C=C/C(=O)c2ccc(Cl)cc2)cc1,-,11µM,-,-,-[9.22 µM],-
CC[C@H]1CN(S(=O)(=O)c2ccccc2)CC[C@H]1CC(=O)NCCOC,.,.,.,.,.,-
CCC(C)NC(=O)Cc1ccc(S(=O)(=O)N2CCCCC2)cc1 (stereo unspecified),.,.,.,.,.,-
SMILES,KB-V1 MDR tox,PINK1 modulator,KB-3-1 tox,MCF10A rereplic,SW480 rerep,ALOX12 inh
NN/C(=C\[N+](=O)[O-])Nc1ccccc1,-,-,-,-,-,-
Cc1ccc(S(=O)(=O)Nc2cc(-c3nn(C)c(=O)c4ccccc34)ccc2N2CCOCC2)cc1,-,-,-,?,16.4µM,-
COc1cc(C2CC(=O)N3CN(c4ccc(C)c(Cl)c4)CSC3=C2C#N)ccc1O (stereo unspecified),.,.,.,.,.,0.891µM
Cc1ccc(NC(=O)c2sc3nc(N4CCOCC4)c4c(c3c2N)CC(C)(C)OC4)cc1,-,-,-,?,-,-
CCCCn1c(N)c(N(CCOC)C(=O)CCCc2nc3ccccc3c(=O)[nH]2)c(=O)[nH]c1=O,-,-,?,-,23.1µM,?
CCOc1ccc(NS(=O)(=O)CC23CCC(CC2=O)C3(C)C)cc1 (stereo unspecified),18µM,-,-,-,-,-
Nc1nccnc1C(=O)Nc1cccc(NC(=O)c2ccccc2)c1,.,.,.,.,.,-
Cc1ccc(/C=N/NC(=O)c2cccc(Br)c2)s1,.,.,.,.,.,-
Cc1[nH]n(-c2ccccc2)c(=O)c1N=Nc1c(O)cc(S(=O)(=O)N(C)C)c2ccccc12,-,-,?,-,5.8µM,-
Cn1c(=O)[nH]c(=O)c2c1nc(Br)n2C/C=N/Nc1ccccc1,-,-,16µM,?,-,-
CCCc1cc(NCCOCCO)n2c(nc3ccccc32)c1C#N,-,-,-,.,.,-
Cc1ncc([N+](=O)[O-])n1CCOC(=O)Nc1ccc([N+](=O)[O-])cc1,-,-,-,-,-,-
CN(C)CCNC(=O)COc1cccc2c1OC(C)(C)C2,-,-,-,-,-,-
Cc1cc(C(=O)O)ccc1-c1ccc(/C=C2\NC(=O)N(Cc3ccc(F)cc3)C2=O)o1,-,-,-,3.66µM,9.2µM,-
CCCCCCCCNc1ncnc2ccccc12,0.18µM,-,0.65µM,-,?,.
O=C(Nc1cccc([N+](=O)[O-])c1)c1cc(S(=O)(=O)N2CCOCC2)cs1,.,-,.,-,-,-
Clc1ccc(Nc2ncnc3ccc(Br)cc23)cc1,10µM,-,-,?,-,?
COc1ccc2c(C)c(CC(=O)Nc3cccc(C)c3)c(=O)oc2c1OC,.,.,.,.,.,-
O=C(CSc1nnc(Cn2nnc3ccccc32)o1)Nc1cccc(Cl)c1,-,-,-,-,-,-
O=C(Nc1nc(-c2ccc(F)c(F)c2)cs1)c1ccc(OCC2CCCO2)cc1 (stereo unspecified),?,-,?,-,-,-
Cn1cnnc1SCC(=O)c1cc2ccccc2oc1=O,-,.,-,-,-,6.31µM
CC1CCc2cc(F)ccc2N1C(=O)CSc1nnc2c(n1)[nH]c1ccc(F)cc12 (stereo unspecified),21µM,-,-,-,-,-
COc1ccc(NC(=O)Cn2nnc(C(=O)NCc3ccccc3)c2N)c(OC)c1,-,-,?,16µM,?,-
COc1cc(/C=N/NC(=O)c2ccc(Cl)cc2)ccc1OCC(=O)N1CC(C)OC(C)C1 (stereo unspecified),-,-,-,-,-,-
